# Tests used:
# Assay in all cases: PBM binding z-score (relative to random genomic background probes); higher = stronger binding; sequences stand for … in GC…GCGATTGACAGCGTAGAATGAAGG
# [1] = test system: FXR:RXRa (NR concentration 270 nM, RXRa partner concentration 90 nM)
# Procedure, shortened: (§1)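 Ligand-free nuclear receptor dimers were applied to custom Agilent 4×180K protein-binding microarrays whose double-stranded probes carried direct-repeat seeds, single-nucleotide variants, half-site ablations and random human genomic background sequences in 34-nt variable regions. Incubation lasted 1 h. Binding z-scores were computed against the random background probes from regression-normalized fluorescence.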
# [2] = test system: LXRa:RXRa (NR concentration 270 nM, RXRa partner concentration 90 nM)
# Procedure, shortened: as §1
# [3] = test system: LXRa homodimer (NR concentration 270 nM)
# Procedure, shortened: as §1
# [4] = test system: LXRb:RXRa (NR concentration 270 nM, RXRa partner concentration 90 nM)
# Procedure, shortened: as §1
# [5] = test system: LXRb homodimer (NR concentration 270 nM)
# Procedure, shortened: as §1
# [6] = test system: PPARa:RXRa (NR concentration 270 nM, RXRa partner concentration 90 nM)
# Procedure, shortened: as §1
# [7] = test system: PPARg:RXRa (NR concentration 180 nM, RXRa partner concentration 90 nM)
# Procedure, shortened: as §1
# [8] = test system: PPARg:RXRa 270nM:90nM, anti-RXR (NR concentration 270 nM, RXRa partner concentration 90 nM)
# Procedure, shortened: as §1
# [9] = test system: PPARg:RXRa 30nM:10nM, anti-RXR (NR concentration 30 nM, RXRa partner concentration 10 nM)
# Procedure, shortened: as §1
# [10] = test system: PPARg:RXRa 90nM:30nM, anti-RXR (NR concentration 90 nM, RXRa partner concentration 30 nM)
# Procedure, shortened: as §1
# [11] = test system: PPARg:RXRa DBDmut IVT, anti-RXR (DBD mutation: RXRa K156A/R161A, NR concentration 270 nM, RXRa partner concentration 90 nM)
# Procedure, shortened: as §1
# [12] = test system: PPARg:RXRa IVT, anti-PPARg (NR concentration 270 nM, RXRa partner concentration 90 nM)
# Procedure, shortened: as §1
# [13] = test system: PPARg DBDmut IVT, anti-PPARg (DBD mutation: PPARg1 K132A/R137A, NR concentration 270 nM)
# Procedure, shortened: as §1
# [14] = test system: PPARg homodimer (NR concentration 180 nM)
# Procedure, shortened: as §1
# [15] = test system: PXR:RXRa (NR concentration 270 nM, RXRa partner concentration 90 nM)
# Procedure, shortened: as §1
# [16] = test system: PXR homodimer (NR concentration 270 nM)
# Procedure, shortened: as §1
# [17] = test system: RARa:RXR (NR concentration 270 nM, RXRa partner concentration 90 nM)
# Procedure, shortened: as §1
# [18] = test system: RARa homodimer (NR concentration 270 nM)
# Procedure, shortened: as §1
# [19] = test system: RARb:RXRa (NR concentration 270 nM, RXRa partner concentration 90 nM)
# Procedure, shortened: as §1
# [20] = test system: PPARg DBDmut:RXRa IVT, anti-PPARg (DBD mutation: PPARg1 K132A/R137A, NR concentration 270 nM, RXRa partner concentration 90 nM)
# Procedure, shortened: as §1
Sequence,PBM binding z-score [1],PBM binding z-score [2],PBM binding z-score [3],PBM binding z-score [4],PBM binding z-score [5],PBM binding z-score [6],PBM binding z-score [7],PBM binding z-score [8],PBM binding z-score [9],PBM binding z-score [10],PBM binding z-score [11],PBM binding z-score [12],PBM binding z-score [13],PBM binding z-score [14],PBM binding z-score [15],PBM binding z-score [16],PBM binding z-score [17],PBM binding z-score [18],PBM binding z-score [19],PBM binding z-score [20]
ATATGTAGGATAGGGTCATTCAGAAAGTAGGGAA,3.78,3.12,0.63,3.55,1.08,4.62,4.04,3.78,1.71,3.29,2.75,3.63,1.68,2.36,3.47,1.46,4.19,1.52,2.69,–
ATCGAACGGTCGAGGTGAGTATAGAGAAAGGGAA,-0.0198,-0.0653,-0.353,-0.34,-0.587,0.105,–,-0.114,-0.342,-0.333,-0.731,0.523,-0.166,0.13,-0.26,-0.544,-0.1,-0.343,1.19,0.835
CGAACTAGGTCAAAGAACAGTGAAAGGCGACGTA,3.3,1.96,-0.252,1.43,-0.259,4.66,8.35,7.08,5.63,7.35,7.89,8.03,1.2,0.602,0.752,-0.206,1.51,-0.184,3.58,–
ATATGTAGGTTAGGGTCATTCAGAAAGTAGGGAA,5.09,4.43,1.52,4.66,1.62,5.61,7.97,6.68,4.41,6.43,6.61,6.95,3.49,3.86,4.66,2.12,5.52,2.73,3.34,–
ATAGGTAGGTTAGGGTCATTCAGAAAGTAGGGAA,5.28,4.39,2.09,4.8,2.83,5.26,5.56,4.89,2.63,4.2,3.34,4.16,1.6,3.27,5.14,3.11,5.48,3.2,4,–
CGAACTCGGTCACCAGGACAGTGAAGAGGTTGGA,0.841,0.683,0.119,-0.176,-1.17,1.76,1.91,1.64,-0.104,0.606,4.23,3.87,-0.647,0.233,0.0316,-0.302,0.493,-0.227,2.69,–
ATATGTAGGTTAGGTTCATTCAGAAAGTAGGGAA,1.59,2.28,0.871,2.34,1.28,4.1,4.93,4.37,2.49,4.03,6.23,5.61,2.4,1.77,2.89,2.26,2.24,1.68,1.5,–

# Source: the supplement of paper PMC6555819
